Compound activity (PubChem BioAssay)
Rows were chosen to be rich in hits. Some 7.5% of all compounds tested hit in one or more screens of this group.
SMN2 splice up: increases expression of the SMN2 splice variant. HEK293 SMN2-luciferase splicing reporter, luminescence, 30-36 h. Potency, µM (series often up to 46.1 µM), inactives show at the highest dose activity change, positive = activation, actives largely listed as activators. 2.8% of 210,000 active; also: % of control where 0% means no effect; nearly all actives have a fitted effect of over 55% in size
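HEK293 cells carry an SMN2 […]–luciferase reporter in which exon 7 inclusion puts luciferase in frame. Cells were plated 10-12 h before compound addition, then incubated 30-36 h at 37C. ONE-Glo luminescence was read; sodium butyrate at 4.5 mM final served as control.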
Rab9 prom act: activators of Rab9 promoter; Huh7 Rab9 promoter-luciferase reporter, luminescence, 24 h; Potency, µM (doses to about 9.22 µM), without a hit: at the top dose activation, negative = inhibition, actives largely listed as activators; 2.8% of 320,000 active; AID 485297; also: % of control where 0% means no effect; nearly all actives have a fitted effect of over 60% in size
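Promoter activation is measured as luciferase luminescence in Huh7 cells stably transfected with a Rab9 promoter–luciferase construct, following 24 h compound exposure at 37 °C and 10 min reagent incubation at ambient temperature.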
Luc counter: counter-screen: inhibitors of Kinase-Glo firefly luciferase; AID 1379; Kinase-Glo luciferase, ATP luminescence, 8 min; 0.28% of 200,000 active; Q27757; Potency, µM (top dose mostly 38.3 µM), for inactives: top-dose activity change, negative = inhibition, hits mostly inhibitors; also: % is scaled to controls: 0 for no effect and ±100 for the full control effect; nearly all actives have a fitted effect of over 60% in size
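Kinase-Glo luciferase light output from ATP and luciferin was measured with 10 uM ATP, within the enzyme's linear range. Buffer: 50 mM imidazole pH 7.2, 50 mM KCl, 7 mM MgCl2, 0.01% Tween 20, 0.05% BSA; luminescence read after 8 min at ambient temperature.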
ELG1 genotoxic: induces genotoxicity in HEK293T cells with luciferase-tagged ELG1 | 1.3% of 330,000 active | AID 504466 | HEK293T ELG1-luciferase reporter, luminescence, 16 h | Potency, µM (series often up to 46 µM), for the others: at the top dose activity change, positive = activation, usual class: activators; also: % of control where 0% means no effect; nearly all actives have a fitted effect of over 60% in size
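Cells (2,000/well) expressing the ELG1-luciferase fusion are dosed by pin tool and kept 16 hr at 37 °C, 5% CO2. Signal comes from ONE-Glo luciferase reagent after 30 min at room temperature.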
FLuc modulator: inhibits or activates purified firefly luciferase, miR-21 counter-screen. purified FLuc, Km substrates, luminescence inhibition. Potency, µM (top dose mostly 57.5 µM), inactives show at the highest dose activity change, negative = inhibition, actives largely listed as inhibitors. 6.9% of 360,000 active. AID 588342;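 also: plate controls were vehicle for no effect and reference inhibitor for full effect; nearly all actives have a fitted effect of over 55% in size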
Target sequence (P08659 whole entry, looked up): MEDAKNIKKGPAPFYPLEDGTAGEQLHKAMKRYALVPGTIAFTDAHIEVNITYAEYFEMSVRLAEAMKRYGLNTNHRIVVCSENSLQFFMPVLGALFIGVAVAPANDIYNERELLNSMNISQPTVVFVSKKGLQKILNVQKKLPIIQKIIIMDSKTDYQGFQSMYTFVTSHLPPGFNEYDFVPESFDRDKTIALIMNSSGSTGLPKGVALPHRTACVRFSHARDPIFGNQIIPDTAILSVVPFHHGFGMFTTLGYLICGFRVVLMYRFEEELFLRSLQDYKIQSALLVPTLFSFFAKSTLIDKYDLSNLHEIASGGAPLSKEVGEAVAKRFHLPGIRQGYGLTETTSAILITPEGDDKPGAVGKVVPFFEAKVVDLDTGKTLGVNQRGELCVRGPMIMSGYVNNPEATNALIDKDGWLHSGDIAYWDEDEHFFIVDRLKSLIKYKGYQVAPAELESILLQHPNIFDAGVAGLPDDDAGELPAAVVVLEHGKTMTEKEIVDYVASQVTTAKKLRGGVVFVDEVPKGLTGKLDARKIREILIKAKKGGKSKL
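Biochemical qHTS of compounds, final roughly 60 µM downward over six points, against 10 nM purified firefly luciferase using Km concentrations of substrates (10 uM D-luciferin, 10 uM ATP) in Tris acetate pH 7.5 buffer; luminescence output.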
NPC1 prom act: activators of NPC1 promoter; Huh7 NPC1 promoter luciferase reporter, 24 h; Potency, µM (highest dose often 9.22 µM), inactives show at the top dose activation, usual class: activators; 2.4% of 320,000 active; AID 485313; also: % of control where 0% means no effect; nearly all actives have a fitted effect of over 60% in size
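Huh7 cells stably carrying NPC1 promoter–luciferase, plated in Opti-MEM with 10% FBS for 2 h, were exposed to compound in DMSO for 24 h at 37 °C; luciferase reagent was added for 10 min and luminescence read.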
Numbers without * were called inactive; u = inconclusive; x = not tested or not shown; [ ] = another dose, or the depositor's remark. Calls follow the shape of the dose curve; as a rule, active = well fitted curve in the direction sought with a large enough effect; inconclusive = small, poorly fitted or top-dose-only effect, or another doubt; inactive = no such curve, though single readings can be large; an effect the other way counts as inactive or inconclusive. Potency is read from the fitted curve at half-maximal effect.

SMILES	SMN2 splice up	Rab9 prom act	Luc counter	ELG1 genotoxic	FLuc modulator	NPC1 prom act
CCOc1ccccc1C(=O)Nc1nc2c(s1)CC(C)CC2 (stereo not drawn)	x	x	x	x	2.7µM*	x
O=S(=O)(c1ccccc1)N1CCC(c2ccncc2)CC1	x	x	x	x	4%	x
O=C(Nc1ccc2c(c1)C(=O)N(CC1CCCO1)C2=O)c1ccc(Cl)c(Cl)c1 (stereo not drawn)	-78%	-13%	-2%	14%	5.4µM*	-8%
CCN(CC)C(=O)c1sc2c(c1C)c(=O)n(-c1ccccc1)c(=O)n2CC(=O)Nc1ccc(C)cc1C	x	x	x	x	-6%	x
Cc1nc2cc(NC(=O)c3ccco3)ccc2n1C	x	0.32µM*	x	2.3µM*	8.5µM*	0.5µM*
COc1ccc(/C=C2\Oc3cc(OCC(=O)N4CCC[C@H]4CO)ccc3C2=O)c(OC)c1	x	2%	x	4%	13µM*	-4%
Cc1cccc(-c2nc(CSc3nncn4c3cc3sccc34)c(C)o2)c1	x	x	x	x	-2%	x
Cc1nc(NC(=O)CCc2ccccc2)sc1C	x	26%	x	u	17µM*	27%
COc1ccccc1NC(=O)Cn1c(C)cc(C)c(C#N)c1=O	x	x	x	x	3%	x
O=C(NC(=S)Nc1ccc2c(c1)OCO2)c1ccccc1	20µM*	1.6µM*	-7%	u	3.8µM*	1.4µM*
COc1cccc(/C=C/c2nc(C#N)c(N3CCN(C)CC3)o2)c1	-5%	x	x	x	1%	x
CC(C)OC(=O)c1ccc(COC(=O)c2cnccn2)cc1	-8%	0%	-11%	2%	7.6µM*	1%
COc1ccc(CNC(=O)c2sc3nc4n(c(=O)c3c2C)CCCCC4)cc1	x	x	x	x	19µM*	x
O=C(Cc1cc(=O)[nH][nH]1)N/N=C/C(Cl)=C/c1ccccc1	u	1%	3%	0%	24µM*	3%
CC(C)(C)CC(=O)Nc1nnc2n1CCS2	x	x	x	x	0%	x
COc1ccc(-c2noc(CCCC(=O)O)n2)cc1	25%	-17%	-1%	-1%	11µM*	-17%
CC(C)(C)c1ccc(C(=O)COC(=O)CN2C(=O)NC3(CCCC3)C2=O)cc1	x	0%	x	5%	8.5µM*	-3%
Nc1ccc2c(c1)C(=O)N(CC1CCCO1)C2=O (stereo not drawn)	1%	-1%	0%	12%	-12%	6%
Cc1csc(N/N=C/c2ccc([N+](=O)[O-])cc2)n1	x	2.8µM*	x	10%	u	u
CCN(CC)S(=O)(=O)c1ccc(N2CCOCC2)c(NC(=S)NC(=O)c2ccco2)c1	x	-3%	x	-9%	-18%	0%
O=C(N/N=C/c1ccc(-c2ccccc2[N+](=O)[O-])o1)c1cccnc1	6%	1%	1%	0%	u	14%
COc1ccc(Nc2oc(-c3cccs3)nc2C#N)cc1	u	3.2µM*	-1%	u	4.8µM*	u
COc1ccc(NC(=O)CC2CCCCC2)cc1OC	-3%	19%	-1%	10%	-13%	9%
Cc1ccc(NC(=O)CN2C(=O)C3C4C=CC(C4)C3C2=O)cc1 (stereo not drawn)	14%	3%	-4%	5%	4%	-3%
Cc1ccc(CNC(=O)CSc2nc3ccsc3c(=O)n2-c2ccc(C(=O)O)cc2)cc1	x	x	x	x	-2%	x
SMILES	SMN2 splice up	Rab9 prom act	Luc counter	ELG1 genotoxic	FLuc modulator	NPC1 prom act
CCOC(=O)c1ccc(Nc2cc(-c3ccccc3)nc(C)n2)cc1	x	x	x	x	-7%	x
COc1cccc(CNc2ccc(Br)cn2)c1O	14µM*	2.8µM*	-2%	u	1.5µM*	1µM*
CCCOc1ccc(CNC(=O)c2[nH]c3cc(OC)ccc3c2Sc2ccccc2)cc1	x	x	x	x	6%	x
CCSc1nc2c([nH]c3ccccc32)c(=O)n1CC	x	x	x	x	2%	x
CCOC(=O)c1cc(-c2ccc(C)cc2)n(CCCC(=O)Nc2cc(C)ccc2C)c1	x	x	x	x	-5%	x
CS(=O)(=O)c1ccc(-c2nnc(NC(=O)c3ccco3)o2)cc1	x	-4%	x	10%	12µM*	0%
Nc1nc(C2CC2)c(Sc2sc(N)nc2C2CC2)s1	16µM*	-3%	-3%	-6%	-1%	1%
Cc1ccc(NC(=O)C(=O)C2C(=O)Nc3ccccc32)cc1 (stereo not drawn)	x	u	x	u	12µM*	u
CCOC(=O)c1cccc(NC(=O)c2cc3c(=O)n(Cc4ccccc4)ccc3nc2C)c1	x	x	x	x	1%	x
COc1cccc([C@@H]2Oc3ccc(Br)cc3C(=O)[C@H]2OC(=O)Nc2cc(OC)c(OC)c(OC)c2)c1	-61%	x	1%	x	x	x
Cc1ccc(Cl)cc1NC(=O)Cn1c(=O)cc(C)c2c(C)nn(C)c21	x	x	x	x	-1%	x
NC(=NCc1ccc(Cl)c(Cl)c1)NC(=O)c1nc(Cl)c(N)nc1N	-15%	x	-3%	x	x	x
Brc1cccc(-c2nnc(-c3ccccc3)o2)c1	18µM*	1.4µM*	-3%	3.3µM*	3µM*	2µM*
COc1cccc(OC)c1C(=O)Nc1ccc2c(c1)OCCO2	1%	-11%	13%	-1%	-1%	-2%
Cc1cc(Cl)c2oc(C(=O)N(CCO)Cc3ccccc3)c(C)c2c1	x	26%	x	u	-20%	11%
O=C(CN1C(=O)CCC1=O)Nc1nc(-c2nc3ccccc3s2)cs1	13µM*	2.8µM*	0%	u	11µM*	u
